PNC inhibitor – High Content Assay for Compounds that inhibit the Assembly of the Perinucleolar Compartment; PC3M PTB-GFP, PNC prevalence imaging, 16 h; stronger effect = lower value; actives 3.1% (n = 140,000); activity change (PNC), negative = inhibition, % at 10 µM; AID 2417, 2010;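 active means readout at or below -70, meaning at least 70% loss of cells showing the perinucleolar compartment, a nuclear body marking cancer cells; inconclusive means readout between -30 and a set limit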;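 further: plate controls were DMSO wells for no effect and camptothecin positive control wells for full effect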
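Compounds are pinned in duplicate onto adhered PC3M cells stably expressing GFP-tagged PTB and incubated 16 h at 37 C. Cells are then fixed, nuclei stained with Hoechst, and PNC-positive cells counted.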
HTT cytoprotect – qHTS Multiplex Assay to Identify Dual Action Probes in a Cell Model of Huntington: Cytoprotection (ATP). PC12 HTT-Q103 induced, cytoprotection, ATP luminescence, 40 h. Potency, µM (titrated, usually from 56.4 µM), inactives show cytoprotection (ATP increase), usual class: activators. actives 0.14% (n = 230,000). AID 1471, 2008; further: potency means the concentration at half of the fitted maximal effect; % of control where 0% means no effect; nearly all actives have a fitted effect of over 45% in size
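Cells were plated at 1500 per well in phenol red-free DMEM with 5% equine and 5% calf serum. Tebufenozide (100 nM final) and compounds were added, then ATPlite reagent, and luminescence was read.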
HPGD block – qHTS Assay for Inhibitors of HPGD (15-Hydroxyprostaglandin Dehydrogenase); 15-hydroxyprostaglandin dehydrogenase [NAD(+)] (Homo sapiens), P15428; purified HPGD, NADH fluorescence kinetic, PGE2 substrate; Potency, µM, without a hit: at the top dose activity change, negative = inhibition, usual class: inhibitors; actives 4.3% (n = 150,000); active means well fitted inhibition curve with a large enough effect, not every such curve was filed as active; inconclusive means small, poorly fitted or top-dose-only effect, or another doubt; inactive means no such curve, though single readings can be large or run the other way; further: potency means the concentration at half of the fitted maximal effect; on the % scale 0 is the no-effect control and ±100 the full control effect
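NADH formation kinetics: reaction with 30 uM PGE2 and 1 mM NAD+ (final), 20 nM enzyme, Tris-HCl pH 8 with Tween 20, after 15 min compound preincubation at room temperature. Fluorescence change, last versus first of five reads.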
CBFb-RUNX1 inh – qHTS Assay for Compounds Blocking the Interaction Between CBF-beta and RUNX1 for the Treatment of Acute Myeloid Leukemia | Runt-related transcription factor 1 (Homo sapiens) + Core-binding factor subunit beta … | AlphaScreen CBFb-His/RUNX1-biotin binding, biochemical | Potency, µM (highest dose often 59.8 µM), inactives show at the highest dose activity, negative = inhibition, most hits filed as inhibitors | 230,000 tested, under 10 active | AID 1477, 2009; further: % of control where 0% means no effect
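His-tagged CBF-beta and biotinylated RUNX1 (30 nM each) were premixed 20 min at room temperature, exposed to compound for 15 min, then given nickel-chelate and streptavidin AlphaScreen beads (50 ng each). After 90 min, AlphaScreen signal was read.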
ALDH1A1 inh – qHTS Assay for Inhibitors of Aldehyde Dehydrogenase 1 (ALDH1A1). Aldehyde dehydrogenase 1A1 (Homo sapiens), P00352. Potency, µM (top dose mostly 75.3 µM), without a hit: at the top dose activity, negative = inhibition, hits mostly inhibitors. AID 1030, 2008. actives 7.3% (n = 220,000). Purified ALDH1A1, NADH fluorescence, propionaldehyde substrate; active means well fitted inhibition curve with a large enough effect, not every such curve was filed as active; inconclusive means small, poorly fitted or top-dose-only effect, or another doubt; inactive means no such curve, though single readings can be large or run the other way;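 further: potency means the concentration at half of the fitted maximal effect; plate controls were no enzyme wells and a reference inhibitor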
Target sequence (P00352 whole entry, looked up): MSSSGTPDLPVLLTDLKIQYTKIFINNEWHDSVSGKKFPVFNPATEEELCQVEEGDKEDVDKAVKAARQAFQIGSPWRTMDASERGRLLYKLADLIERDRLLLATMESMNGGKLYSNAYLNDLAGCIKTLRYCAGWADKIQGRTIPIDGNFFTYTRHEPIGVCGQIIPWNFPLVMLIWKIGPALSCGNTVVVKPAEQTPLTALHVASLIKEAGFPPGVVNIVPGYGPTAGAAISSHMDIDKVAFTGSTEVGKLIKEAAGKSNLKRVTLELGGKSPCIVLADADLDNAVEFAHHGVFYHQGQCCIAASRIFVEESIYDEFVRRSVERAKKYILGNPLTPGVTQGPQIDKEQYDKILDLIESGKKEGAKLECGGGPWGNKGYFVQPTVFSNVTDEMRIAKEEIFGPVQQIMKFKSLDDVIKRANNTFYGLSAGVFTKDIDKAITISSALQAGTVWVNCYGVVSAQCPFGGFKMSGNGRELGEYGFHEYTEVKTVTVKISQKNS
HTT aggregate – qHTS Multiplex Assay to Identify Dual Action Probes in a Cell Model of Huntington: Aggregate Formation (GFP) | PC12 HttQ103-GFP aggregates, Acumen cytometry, 40 h | Potency, µM (titrated, usually from 46.1 µM), inactives show top-dose activity change, negative = inhibition, hits mostly inhibitors | actives 1.1% (n = 220,000) | AID 1688, 2009; further: potency means the concentration at half of the fitted maximal effect; on the % scale 0 is the no-effect control and ±100 the full control effect; nearly all actives have a fitted effect of over 60% in size
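Read-out: GFP aggregate count by laser scanning cytometer (488 nm excitation, 500-530 nm emission, 1–25 µm objects >6 SD above background). Cells: PC12, inducible HTTex1-Q103-GFP, 100 nM tebufenozide; compounds titrated.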
* = called active by the depositor; ? = inconclusive; . = no result shown; ! = not active in a repeat; [ ] = remark or other dose. A selection: hits, their analogues and other compounds. The true share with any hit is near 11%. Unless noted, the call rests on the fitted dose curve; in most records, active means well fitted curve in the direction sought with a large enough effect; inconclusive means small, poorly fitted or top-dose-only effect, or another doubt; inactive means no such curve, though single readings can be large; an effect the other way counts as inactive or inconclusive.

SMILES | PNC inhibitor | HTT cytoprotect | HPGD block | CBFb-RUNX1 inh | ALDH1A1 inh | HTT aggregate
O=c1cc(CSc2nc3ccccc3[nH]2)c2ccccc2[nH]1 | ? | -20% | 7.9µM* | -7% | -5% | -1%
O=C(NCC1CCCN(Cc2ccc3nonc3c2)C1)c1cccc(C(F)(F)F)c1 (centres undefined) | . | 37%[10 µM] | . | 1% | 0% | -3%[9.22 µM]
C#Cc1ccc([C@@H]2C=C(C(=O)OCC=C)O[C@H](OCCCCO)C2)cc1 | . | 27%[10 µM] | . | -14% | 16µM* | 4%[9.22 µM]
CN(C)c1ncc2nc(-c3ccccc3)c(=O)n(-c3ccccc3)c2n1 | . | -27% | . | . | ? | .
COc1ccc(OC)c(NC(=O)CSc2ccc3ccccc3c2)c1 | ? | -60% | . | 2% | 11µM* | -32%
O=C(CSc1nc2ccccc2[nH]1)NCc1ccc(F)cc1 | . | -5% | . | -19% | -1% | 7%
CC(C)(C)NC[C@H](O)CSc1nc(-c2ccc(C(N)=O)s2)cs1 | . | 29% | . | . | . | 11%
Cc1nc(NCc2ccccc2)c2nc(-c3ccccc3)n(CCN3CCCCC3)c2n1 | . | -69% | ? | 1% | ? | .
O=C(NCc1ccco1)c1ccc2c(c1)C(=O)c1ccccc1-2 | ? | -21% | 16µM* | 2% | 28µM* | 12%
CCOC(=O)C1=C(C)Nc2ncnn2C1c1ccc(N(C)C)cc1 (centres undefined) | 14 | 2% | . | 0% | 18µM* | -3%
CC1CN(c2c(F)c(N)c3c(=O)c(C(=O)O)cn(C4CC4)c3c2F)CC(C)N1 (centres undefined) | . | ? | -11% | 1% | 8% | 19%
CCN(CC)c1ccc(C=Nc2ccc(C)cc2C)c(O)c1 | . | 4%[10 µM] | . | 5% | 20µM* | 13%[9.22 µM]
Cn1c(SCc2cc([N+](=O)[O-])cc3c2OCOC3)nnc1-c1ccccn1 | . | -13% | . | 0% | -14% | 24%
CCn1c(SCC(=O)c2ccc(C)cc2)nnc1-c1ccncc1 | -2 | -20% | 32µM* | -7% | ? | -4%[1.84 µM]
CC(Oc1ccc(Cl)cc1Cl)C(=O)NC1CCSC1=O (centres undefined) | 12 | 16%[0.074 µM] | 14µM* | 2% | 12% | -1%
O=c1[nH]n(-c2ccc(Cl)cc2)c2ncccc12 | 3 | -3% | 11µM* | -1% | 2% | 4%
Cc1ccc(C(=O)CNc2ccc(C)c(Cl)c2)cc1 | 40 | 23%[10 µM] | -30% | -2% | 10µM* | 12%
CCCCn1c(CNC(=O)CCC)nc2ccccc21 | -25 | -1% | ? | 12% | 9% | -11%
C=CC1=C2C=C(C3CC3)N(Cc3ccc4c(c3)OCO4)C=C2C(=O)C(C)(OC(=O)c2ccco2)C1=O (centres undefined) | . | -26%[10 µM] | -8% | -1%[13.1 µM] | -1%[13.5 µM] | .
COC(=O)c1ccc(CNC(=O)c2ccc(COc3ccccc3)cc2)cc1 | -100* | -41%[10 µM] | -28% | -6% | -1% | -10%
CCC(C)Nc1ccc(NC(C)CC)cc1 (centres undefined) | . | -82% | -13% | ? | 8.9µM* | .
O=C(NCCC(c1ccccc1)c1ccccc1)c1ccc(Br)o1 | 48 | 15% | 14µM* | 0% | ? | -15%
O=C(NN=C1CCCCCCC1)c1ccc(F)cc1 | . | -45% | . | 0% | -12% | 16%
COc1cc(OC)cc(-c2nnc3n2N=C(c2cc(OC)ccc2OC)CS3)c1 | . | . | . | 3% | . | .
Cc1ccc(S(=O)(=O)N2CCN(C(C)C(=O)Nc3ccccc3-c3ccccc3)CC2)cc1 (centres undefined) | -25 | 17%[10 µM] | 0% | -1% | 7.9µM* | -9%
SMILES | PNC inhibitor | HTT cytoprotect | HPGD block | CBFb-RUNX1 inh | ALDH1A1 inh | HTT aggregate
COc1ccc(CCN(Cc2cc3cc(C)cc(C)c3nc2Cl)C(=O)C2CC2)cc1 | -30 | -18% | -12% | 2% | 4% | ?
Cc1cc(C=NCCCO)c(C)n1-c1cc(Cl)ccc1Cl | . | -8% | . | -7% | 3.5µM* | -12%
Cc1nn(-c2ccccc2)c2c1C(c1ccc(Br)s1)C(C#N)=C(N)O2 (centres undefined) | . | . | . | ? | 3.2µM* | 5%
Cc1cc(C(=O)CSc2nnnn2-c2ccc(O)cc2)c(C)n1C | . | 8%[10 µM] | . | 1% | 16µM* | -8%
COc1cccc(/C=N/NC(=O)c2cc3c(OC)cccc3[nH]2)c1O | ? | -87%[10 µM] | -10% | -15% | -6% | 2.2µM*
CC1CCCC2(C1)NC(=S)N(c1ccccc1)N2 (centres undefined) | ? | 2% | -6% | -9% | ? | 13%
Cc1c(C(=O)NCC(C)C)sc2nc(-c3ccc(F)cc3)cn12 | 21 | -12% | -20% | 12% | 9% | -6%
COc1ccc2nc(NC(=O)CSc3nnnn3C3CCCCC3)sc2c1 | 5 | -22% | -17% | -1% | ? | -13%
CC(=O)c1cccc(NC(=S)NC(=O)c2cccc(Cl)c2)c1 | ? | -22%[10 µM] | ? | -11% | 20µM* | 13%

High-throughput results deposited in PubChem BioAssay by National Center for Advancing Translational Sciences (NCATS).
